Hits are enriched below; roughly 28% of the tested compounds scored in any of these assays.
CYP2C19 activ: increases human CYP2C19 enzyme activity; P33261; recombinant CYP2C19, luciferin-H EGE luminescence; hits give high values; 0 = fully inhibited enzyme, 1 = untreated enzyme; activation factor at 5 µM; 96,000 tested, under 10 active;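 active = activation factor of at least 2 at 5 µM in the primary screen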;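 also: 0 = wells with 2.5 mM tranylcypromine and 1 = vehicle-only wells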
Mac1 fbg enh: CD11b/CD18-fibrinogen binding enhancement; P05107+P11215; K562 CD11b/CD18 adhesion to fibrinogen, ATPlite luminescence; activation, % at 10 µM; 93,000 tested, 0.07% active;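 active = 10 µM primary screen giving 50% or more activity, confirmed by 40% or more on retest at that dose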
Target sequence (P05107 whole entry, looked up, other chains not shown): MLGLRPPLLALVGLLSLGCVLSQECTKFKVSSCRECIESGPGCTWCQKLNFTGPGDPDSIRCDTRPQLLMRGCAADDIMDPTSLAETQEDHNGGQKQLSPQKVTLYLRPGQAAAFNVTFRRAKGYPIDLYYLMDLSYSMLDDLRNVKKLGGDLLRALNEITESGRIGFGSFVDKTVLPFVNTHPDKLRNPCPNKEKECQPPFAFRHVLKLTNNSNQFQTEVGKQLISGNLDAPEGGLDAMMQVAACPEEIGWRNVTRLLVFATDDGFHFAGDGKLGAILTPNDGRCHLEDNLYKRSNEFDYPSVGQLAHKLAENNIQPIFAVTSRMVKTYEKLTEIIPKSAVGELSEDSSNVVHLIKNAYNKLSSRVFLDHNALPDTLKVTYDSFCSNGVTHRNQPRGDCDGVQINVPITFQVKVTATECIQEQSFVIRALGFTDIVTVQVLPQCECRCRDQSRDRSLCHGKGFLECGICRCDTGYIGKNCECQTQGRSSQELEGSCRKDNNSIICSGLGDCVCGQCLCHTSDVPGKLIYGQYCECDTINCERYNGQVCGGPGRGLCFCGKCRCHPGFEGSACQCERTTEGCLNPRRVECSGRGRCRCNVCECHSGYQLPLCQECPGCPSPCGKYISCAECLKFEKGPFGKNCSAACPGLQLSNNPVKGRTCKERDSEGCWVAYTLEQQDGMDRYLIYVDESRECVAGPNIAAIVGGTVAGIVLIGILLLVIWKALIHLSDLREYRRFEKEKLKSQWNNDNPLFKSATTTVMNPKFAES
CYP2C9 inhib: blocks human cytochrome P450 2C9; inhibition, % at 5 µM; 96,000 tested, 20% active; CYP2C9 Supersomes, luciferin-H conversion, luminescence;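 active = blocking of liver enzyme CYP2C9 beyond about 50% at 5 µM, limit read from the data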
CYP2C9 act: activators of human CYP2C9; P11712; recombinant CYP2C9, luciferin-H conversion, luminescence; hits give high values; factor 1 = untreated enzyme, 0 = blocked; activation factor at 5 µM; 96,000 tested, 1.4% active; AID 1024;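 active = activation factor of 2 or more for CYP2C9 at a 5 µM dose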;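 also: 0 = sulfaphenazole-blocked wells and 1 = vehicle-only wells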
Mac1 fbg inh: CD11b/CD18-fibrinogen binding inhibition. K562 CD11b/CD18 adhesion to fibrinogen, ATPlite luminescence; Mn2+ added to activate the integrin. P05107+P11215. inhibition, % at 10 µM. 93,000 tested, 0.54% active;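 active = primary inhibition of 50% or more at 10 µM, then 40% or more on retest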
CYP2C19 inh: human CYP2C19 inhibition; CYP2C19 Supersomes, luciferin-H EGE luminescence, 30 min; inhibition, % at 5 µM; P33261; 96,000 tested, 21% active; AID 778;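 active = CYP2C19 inhibition above a set limit at 5 µM in the primary screen, cut at about 50% in these data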;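 also: plate controls were negative control wells for no effect and 2.5 mM tranylcypromine positive control for full effect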
* = called active by the depositor; / = no result shown.

SMILES	CYP2C19 activ	Mac1 fbg enh	CYP2C9 inhib	CYP2C9 act	Mac1 fbg inh	CYP2C19 inh
CCOC(=O)C1CCN(S(=O)(=O)c2ccc(C)cc2)CC1	0.2	-2	27	0.7	-30	81*
CCCCCCCCCCS(=O)(=O)N/N=C/c1ccc(O)cc1	/	1	/	/	12	/
C/C=C(\C)CN1CCN(c2cccc(C)c2C)CC1	0.7	/	16	0.8	/	28
NC1=NC(c2ccc(F)cc2)n2c(nc3ccccc32)N1 (centres undefined)	0.3	-2	7	0.9	-1	67*
CN1c2ccsc2C(O)=C(C(=S)Nc2ccc(F)c(Cl)c2)S1(=O)=O	1	-4	84*	0.2	30	0
CC1=NCC(C)c2c1[nH]c1ccccc21 (centres undefined)	0.9	/	-5	1.1	/	12
COc1cccc(-n2cnnn2)c1	1.1	2	-11	1.1	0	-8
CCOC(=O)c1c(C)[nH]c(C)c1C(=O)CN1C(=O)NC(CC(C)C)C1=O (centres undefined)	0.4	2	14	0.9	-6	59*
CO/N=C/NC(=O)C1=NOC(CNc2ncc(C(F)(F)F)cc2Cl)C1 (centres undefined)	0.3	-7	6	0.9	-8	75*
O=C(Nc1cccc2cccc(NC(=O)c3ccco3)c12)c1ccco1	0.3	11	-4	1	3	69*
CC(=O)c1ccc(N2CCC(c3cc(-c4ccc(Cl)cc4)n[nH]3)CC2)c([N+](=O)[O-])c1	0.4	/	57*	0.4	/	56*
N#Cc1ccccc1OCCN1C(=O)c2ccccc2C1=O	0.2	-3	60*	0.4	6	82*
O=C(O)c1cccc(-n2cnnn2)c1	1	3	-4	1	-14	-3
CCCC1S/C(=N/N=C/c2ccc(OC)cc2)N(Cc2ccccc2)C1=O (centres undefined)	1	7	-1	1	20	3
CNCC(O)COc1ccccc1 (centres undefined)	1	-4	6	0.9	-2	5
COCCn1c(SCc2nc3ccccc3s2)nc2ccccc21	0	-3	86*	0.1	-22	100*
O=C(c1cccs1)n1nc(-c2ccccc2)nc1NCc1ccc(F)cc1	1	-4	22	0.8	2	4
CC1(C)N(O)CC(c2cccs2)=[N+]1[O-]	1	5	-7	1.1	-28	-4
Cc1cc(C)cc(C(=O)N(NC(=O)Nc2ccc(Cl)cc2)C(C)(C)C)c1	0.8	4	17	0.8	16	21
Cc1ccc(C(=O)COC(=O)c2ccccc2N2C(=O)C3C4CCC(C4)C3C2=O)cc1C (centres undefined)	1.1	4	-1	1	-4	-12
O=C(c1ccccc1F)N1CCN(c2ccccc2)CC1	0.5	-1	32	0.7	-62	50*
O=C(CN1CCOCC1)Nc1cccc(C(=O)Nc2cccc(C(F)(F)F)c2)c1	0.8	4	52*	0.5	-10	25
CCOC(=O)c1c(NC(=O)CSc2nnnn2C)sc(C)c1-c1ccc(C)cc1	0.8	-2	76*	0.2	33	16
CCCN1CCC(NC(=O)Nc2ccccc2C(=O)OC)CC1	1	0	6	0.9	-4	-4
O=C(Nc1ccccc1C(=O)NCc1ccccc1)c1ccco1	0.5	4	74*	0.3	-21	54*
SMILES	CYP2C19 activ	Mac1 fbg enh	CYP2C9 inhib	CYP2C9 act	Mac1 fbg inh	CYP2C19 inh
CN(C)CCCOC(=O)CCc1ccccc1	0.9	2	2	1	-13	8
COc1ccc(NC(=O)CSc2nccn2-c2ccccc2)cc1	0.1	-3	69*	0.3	-28	86*
O=C(NC1(C(F)(F)F)NC(=O)N(Cc2cccnc2)C1=O)c1cccs1 (centres undefined)	0.5	3	37	0.6	-11	52*
COc1ccccc1-c1nc(-c2ccncc2)no1	0.1	3	23	0.8	2	89*
O=C1c2ccccc2COc2ccc(O)cc21	0.8	/	-15	1.1	/	18
CC(NC(=O)C1C(=O)N(CCO)C2(C)CC1c1ccccc1O2)c1ccccc1 (centres undefined)	0.9	/	20	0.8	/	8
CCN(CC)CCCNC(=O)Cc1c(C(=O)O)n(C)c2ccccc12	1	0	-18	1.2	-1	0
CC1CCN(c2ccc([N+](=O)[O-])cn2)CC1	/	5	/	/	0	/
CCC(C(=O)N1CCN(S(C)(=O)=O)CC1)c1ccccc1 (centres undefined)	0.2	5	33	0.7	-4	83*
O=C(NCC1COc2ccccc2O1)Nc1ccccc1F (centres undefined)	0	-5	85*	0.2	-17	96*
COc1ccc(Nc2oc(-c3ccc(Cl)cc3)nc2C#N)cc1	0.8	/	13	0.9	/	23
Cc1cc(OCCCCCNCCO)cc(C)c1Cl	0.8	-2	16	0.8	-4	17
Cc1noc(C)c1C(=O)NCCCN1CCCC1=O	1.1	2	-16	1.2	-25	-13
O=C(Cn1[nH]c(=O)c2ccccc2c1=O)Nc1ccc(-c2nnc3n2CCCCC3)cc1	1	-1	19	0.8	-2	2
CCOC(=O)N1CCC(=C(C#N)C(=O)Nc2cc(OC)ccc2OC)CC1	0.8	6	-6	1.1	14	16
COc1ccc(-n2nc(C(=O)NCC(=O)Nc3ccccn3)c3ccccc3c2=O)cc1	0.9	/	21	0.8	/	10
COc1ccccc1CNC(=O)c1cccs1	0.6	-4	-2	1	-13	45
Cc1ccc2c(c1)N(CCC(=O)NCc1ccccn1)C(=O)CO2	0.4	2	-14	1.1	-22	55*
O=C(Cn1nnc(-c2ccncc2)n1)N(C1CCCCC1)C1CCCCC1	0.1	3	87*	0.1	-2	87*
CCOc1ccccc1NC(=O)CCCc1nc2ccccc2c(=O)[nH]1	0.7	-3	9	0.9	-20	26
C=CCSc1nc2nc(C)cc(C)n2n1	1.1	6	-21	1.2	-20	-7
COc1cc2c(cc1OC)C(COc1ccc(F)cc1)N(C(=O)c1ccco1)CC2 (centres undefined)	0.1	6	76*	0.2	2	86*

Screening data as filed in PubChem.
